Results filed as inconclusive are left out. The source made the active and inactive calls. Unless noted, calls come from the whole dose curve; as a rule, active = well fitted curve in the direction sought with a large enough effect in the repeat runs; inconclusive = weak or mixed curves; inactive = no such curve, though single readings can be large; an effect the other way counts as inactive or inconclusive. Where a SMILES comes first, the peptide text is derived from it.
Experiments:
[1] = qHTS assay to identify small molecule antagonists of the thyroid receptor (TR) signaling pathway - cell viability counter screen (AID 743064); note: nearly all actives have a fitted effect of over 50% in size; note: potency is the fitted concentration of half-maximal effect
Outline: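 Same-well viability check: GH3.TRE-Luc cells stimulated with 1 nM T3 alongside test compound for 23.5 h, followed by CellTiter-Fluor fluorescence.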

[2] = qHTS assay to identify small molecule antagonists of the estrogen receptor alpha (ER-alpha) signaling pathway - cell viability counter screen (AID 743074; calls by dose curve;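 note: HEK293 cells carrying ER-alpha-UAS-bla reporter stimulated with 17beta-estradiol; nearly all actives have a fitted effect of over 45% in size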)
[3] = biological target: Estrogen receptor (Homo sapiens) (UniProt P03372); assay: qHTS assay to identify small molecule agonists of the estrogen receptor alpha (ER-alpha) signaling pathway (AID 743075; calls by dose curve)
[4] = biological target: Estrogen receptor (Homo sapiens) (UniProt P03372); assay: qHTS assay to identify small molecule agonists of the estrogen receptor alpha (ER-alpha) signaling pathway using the BG1 cell line (AID 743079); note: nearly all actives have a fitted effect of over 20% in size; note: potency is the fitted concentration of half-maximal effect
[5] = qHTS assay to identify small molecule antagonists of the estrogen receptor alpha (ER-alpha) signaling pathway using the BG1 cell line (AID 743080; calls by dose curve;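 note: BG1 cells stimulated with 17beta-estradiol alongside compound; series mostly up to about 70 µM; nearly all actives have a fitted effect of over 25% in size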)
Outline: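 BG1-Luc-4E2 cells (endogenous full-length ER-alpha, 4xERE luciferase) hormone-starved 5 days in charcoal-stripped FBS, plated 4,000/well for 24 h, then compound plus 17beta-estradiol for 21.5 h at 37 C; ONE-Glo luminescence read.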

[6] = qHTS assay to identify small molecule antagonists of the estrogen receptor alpha (ER-alpha) signaling pathway using the BG1 cell line - cell viability counter screen (AID 743081);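 note: compound given together with 17beta-estradiol as the ER stimulus; series mostly up to about 70 µM; nearly all actives have a fitted effect of over 45% in size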
[7] = biological target: Aromatase (Homo sapiens) (UniProt P11511); assay: qHTS assay to identify aromatase inhibitors (AID 743083); note: series mostly up to about 70 µM; nearly all actives have a fitted effect of over 55% in size
[8] = qHTS assay to identify aromatase inhibitors - cell viability counter screen (AID 743084);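 note: cells stimulated with testosterone during compound exposure; nearly all actives have a fitted effect of over 55% in size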
[9] = qHTS assay to identify small molecule that activate the aryl hydrocarbon receptor (AhR) signaling pathway - cell viability counter screen (AID 743086);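 note: HepG2 liver cells carrying the AhR DRE luciferase reporter; series mostly up to about 70 µM; nearly all actives have a fitted effect of over 45% in size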
Outline: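 HepG2-AhR-luc (HG2L7.5c1) cells, 4000/well, treated 24 h at 37 C with compound; viability measured as CellTiter-Fluor fluorescence after 30 min in the same wells as the luciferase read.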

[10] = biological target: Peroxisome proliferator-activated receptor gamma (Homo sapiens) (UniProt P37231); assay: qHTS assay to identify small molecule antagonists of the peroxisome proliferator-activated receptor gamma (PPARg) signaling pathway (AID 743191; calls by dose curve; note: series mostly up to about 63 µM; nearly all actives have a fitted effect of over 30% in size)
Outline: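 GeneBLAzer PPARg UAS-bla HEK293H cells, 5 h post-plating, exposed to compounds 17 h at 37C. LiveBLAzer B/G FRET substrate added for 1 h at room temperature; beta-lactamase reporter read by fluorescence intensity.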

[11] = qHTS assay to identify small molecule antagonists of the peroxisome proliferator-activated receptor gamma (PPARg) signaling pathway - cell viability counter screen (AID 743194); note: nearly all actives have a fitted effect of over 55% in size
Outline: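 Cytotoxicity counter screen in PPARg-bla HEK293H cells, same wells as reporter assay. Compounds plus 50 nM rosiglitazone (final) for 17 h at 37 C, then viability read by CellTiter-Glo luminescence.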

[12] = qHTS assay for small molecule agonists of the antioxidant response element (ARE) signaling pathway (AID 743202; active = well fitted activation curve with a large enough effect in the signal ratio in the repeat runs, not every such curve was filed as active; the % refers to the signal ratio)
Outline: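 ARE-bla HepG2 cells (beta-lactamase reporter under the antioxidant response element), plated 5 hours, then exposed to compounds 16 hours at 37 C. LiveBLAzer B/G FRET substrate added for 2 hours at room temperature; fluorescence intensity read.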

[13] = qHTS assay for small molecule agonists of the antioxidant response element (ARE) signaling pathway - cell viability counter screen (AID 743203; calls by dose curve; note: nearly all actives have a fitted effect of over 55% in size)
Outline: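 Compounds in DMSO were pinned onto ARE-bla HepG2 cells plated 5 hrs earlier at 2,000 cells/well. Sixteen hours later at 37C/5% CO2, CellTiter-Glo was added and luminescence measured after 30 min at room temperature.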

[14] = qHTS assay for small molecule activators of the heat shock response signaling pathway - cell viability counter screen (AID 743209); note: nearly all actives have a fitted effect of over 50% in size; note: potency is the fitted concentration of half-maximal effect
Outline: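 Counter screen for cytotoxicity in HeLa HSE-bla reporter cells. Treatment was 5 h at 37 C; viability was detected by luminescent ATP assay (CellTiter-Glo) in the same wells as the beta-lactamase read.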

[15] = qHTS assay for small molecule activators of the heat shock response signaling pathway (AID 743210; active = well fitted activation curve with a large enough effect in the signal ratio in the repeat runs, with a control signal flat, not every such curve was filed as active; the % refers to the signal ratio; note: series mostly up to about 63 µM)
Outline: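 HSE-bla HeLa cells (beta-lactamase reporter under heat shock response elements), plated overnight, then exposed to compounds 5 h at 37 C; LiveBLAzer B/G FRET substrate added, 2.5 h at room temperature, fluorescence intensity read.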

[16] = biological target: Estrogen receptor (Homo sapiens) (UniProt P03372); assay: qHTS assay to identify small molecule antagonists of the estrogen receptor alpha (ER-alpha) signaling pathway (AID 743069; active = well fitted curve in the direction sought with a large enough effect in the signal ratio in the repeat runs, not every such curve was filed as active; the % refers to the signal ratio)
Outline: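 HEK293 ER-alpha-UAS-bla GripTite cells, held overnight in 2% charcoal-stripped FBS, 5,000 cells/well, preincubated 4 h, then compound plus 17beta-estradiol for 18 h at 37C. Beta-lactamase read by LiveBLAzer B/G FRET substrate, 2 h at room temperature.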

[17] = biological target: Aryl hydrocarbon receptor (Homo sapiens) (UniProt P35869); assay: qHTS assay to identify small molecule that activate the aryl hydrocarbon receptor (AhR) signaling pathway (AID 743085);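 note: HG2L7.5c1 human HepG2 liver cells with stably integrated DRE-driven firefly reporter; series mostly up to about 70 µM; nearly all actives have a fitted effect of over 15% in size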
Outline: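 Reporter assay in engineered HepG2 line HG2L7.5c1, whose plasmid carries twenty dioxin responsive elements upstream of firefly luciferase. Treatment lasted 24 h at 37C; ONE-Glo luminescence gauged induction.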

[18] = qHTS assay to identify small molecule antagonists of the thyroid receptor (TR) signaling pathway (AID 743065); note: nearly all actives have a fitted effect of over 55% in size; note: potency is the fitted concentration of half-maximal effect
Outline: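 GH3.TRE-Luc rat pituitary cells (two TREs driving luciferase) were dosed with compound, then stimulated with 1 nM T3 (final) for 23.5 h at 37 C. ONE-Glo luminescence was the read-out, with CellTiter-Fluor fluorescence as the cytotoxicity counter-screen.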

[19] = test system: thyroid hormone receptor (rat, GH3 cells); assay: qHTS assay to identify small molecule agonists of the thyroid receptor (TR) signaling pathway (AID 743066; calls by dose curve)
[20] = biological target: Peroxisome proliferator-activated receptor gamma (Homo sapiens) (UniProt P37231); assay: qHTS assay to identify small molecule agonists of the peroxisome proliferator-activated receptor gamma (PPARg) signaling pathway (AID 743094; active = well fitted activation curve with a large enough effect in the signal ratio in the repeat runs, not every such curve was filed as active; the % refers to the signal ratio)
Outline: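 Following 5 h plating at 37C, PPARg-bla HEK293H cells receive compound or DMSO for 17 h; fluorescence intensity is recorded after LiveBLAzer B/G loading for 1 h at room temperature.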

Measured: Potency

Estrogen receptor (Homo sapiens), sequence (P03372 whole entry, looked up): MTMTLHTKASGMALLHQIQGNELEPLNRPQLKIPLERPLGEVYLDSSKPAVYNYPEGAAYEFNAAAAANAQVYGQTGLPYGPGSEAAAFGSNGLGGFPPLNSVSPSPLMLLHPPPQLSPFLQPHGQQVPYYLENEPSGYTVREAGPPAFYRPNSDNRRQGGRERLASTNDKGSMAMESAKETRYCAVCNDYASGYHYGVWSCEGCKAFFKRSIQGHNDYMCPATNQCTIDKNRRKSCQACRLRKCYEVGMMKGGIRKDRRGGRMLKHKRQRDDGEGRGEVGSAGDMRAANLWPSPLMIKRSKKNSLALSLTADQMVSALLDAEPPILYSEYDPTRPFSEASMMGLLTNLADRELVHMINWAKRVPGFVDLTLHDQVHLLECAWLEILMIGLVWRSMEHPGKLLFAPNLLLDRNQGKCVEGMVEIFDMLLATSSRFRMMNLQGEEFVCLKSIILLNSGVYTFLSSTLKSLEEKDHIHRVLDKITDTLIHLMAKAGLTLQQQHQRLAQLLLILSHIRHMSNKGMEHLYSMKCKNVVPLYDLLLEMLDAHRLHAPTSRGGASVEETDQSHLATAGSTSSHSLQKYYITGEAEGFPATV
Peroxisome proliferator-activated receptor gamma (Homo sapiens), sequence (P37231 whole entry, looked up): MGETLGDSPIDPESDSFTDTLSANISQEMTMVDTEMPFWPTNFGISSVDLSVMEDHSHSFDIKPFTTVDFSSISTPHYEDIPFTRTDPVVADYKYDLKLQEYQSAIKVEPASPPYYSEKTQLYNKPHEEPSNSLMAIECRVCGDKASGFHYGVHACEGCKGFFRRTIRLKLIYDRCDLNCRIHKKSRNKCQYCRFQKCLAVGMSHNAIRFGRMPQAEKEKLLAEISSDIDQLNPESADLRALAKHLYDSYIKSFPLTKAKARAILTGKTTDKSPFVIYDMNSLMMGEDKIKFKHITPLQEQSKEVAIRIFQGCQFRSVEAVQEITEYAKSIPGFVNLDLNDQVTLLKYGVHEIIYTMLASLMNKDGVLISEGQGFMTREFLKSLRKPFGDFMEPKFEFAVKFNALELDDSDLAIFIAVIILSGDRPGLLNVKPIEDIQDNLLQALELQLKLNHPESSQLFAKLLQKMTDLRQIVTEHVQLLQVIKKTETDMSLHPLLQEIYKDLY
Aromatase (Homo sapiens), sequence (P11511 whole entry, looked up): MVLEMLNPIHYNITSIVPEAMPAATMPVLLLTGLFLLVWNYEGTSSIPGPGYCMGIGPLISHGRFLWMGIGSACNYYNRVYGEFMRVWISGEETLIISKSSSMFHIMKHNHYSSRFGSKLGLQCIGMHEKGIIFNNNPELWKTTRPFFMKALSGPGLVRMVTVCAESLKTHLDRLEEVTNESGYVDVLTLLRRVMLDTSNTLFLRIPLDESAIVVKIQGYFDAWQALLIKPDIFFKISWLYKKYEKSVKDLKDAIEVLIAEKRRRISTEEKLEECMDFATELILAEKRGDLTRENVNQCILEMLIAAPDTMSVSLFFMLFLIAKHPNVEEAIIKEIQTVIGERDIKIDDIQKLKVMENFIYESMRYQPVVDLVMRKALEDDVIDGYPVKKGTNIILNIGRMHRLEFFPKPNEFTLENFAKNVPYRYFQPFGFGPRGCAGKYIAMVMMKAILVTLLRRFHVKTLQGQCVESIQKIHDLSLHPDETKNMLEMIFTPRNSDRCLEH
Aryl hydrocarbon receptor (Homo sapiens), sequence (P35869 whole entry, looked up): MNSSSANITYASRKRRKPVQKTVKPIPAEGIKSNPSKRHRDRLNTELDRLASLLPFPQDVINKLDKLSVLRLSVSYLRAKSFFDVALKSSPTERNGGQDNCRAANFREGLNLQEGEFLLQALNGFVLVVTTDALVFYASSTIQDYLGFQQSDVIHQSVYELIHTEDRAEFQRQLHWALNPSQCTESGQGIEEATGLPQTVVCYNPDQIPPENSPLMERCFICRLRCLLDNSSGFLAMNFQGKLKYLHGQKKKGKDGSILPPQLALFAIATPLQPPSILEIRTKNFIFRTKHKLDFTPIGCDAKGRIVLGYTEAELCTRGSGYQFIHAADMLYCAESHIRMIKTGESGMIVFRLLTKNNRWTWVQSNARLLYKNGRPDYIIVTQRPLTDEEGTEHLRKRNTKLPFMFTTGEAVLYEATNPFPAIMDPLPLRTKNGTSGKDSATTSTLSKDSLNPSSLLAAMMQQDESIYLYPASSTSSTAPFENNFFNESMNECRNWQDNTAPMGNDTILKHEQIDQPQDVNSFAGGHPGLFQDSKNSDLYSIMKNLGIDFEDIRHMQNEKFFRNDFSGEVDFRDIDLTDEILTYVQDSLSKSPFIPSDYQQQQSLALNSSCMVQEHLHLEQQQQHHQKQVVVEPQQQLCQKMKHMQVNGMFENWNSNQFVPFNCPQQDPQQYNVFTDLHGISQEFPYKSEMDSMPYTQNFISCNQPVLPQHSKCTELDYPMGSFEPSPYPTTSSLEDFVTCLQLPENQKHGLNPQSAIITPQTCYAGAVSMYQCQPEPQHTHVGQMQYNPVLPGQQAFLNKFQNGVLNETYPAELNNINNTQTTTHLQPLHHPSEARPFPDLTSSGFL

Nc1nc(-c2ccccc2)c(Br)c(=O)[nH]1
not listed: [16] | [17] | [18] | [19] | [20]
inactive: all other assays above

C=CCN1C[C@H](C(=O)N(CCCN(C)C)C(=O)NCC)C[C@@H]2c3cccc4[nH]cc(c34)C[C@H]21
active: [1] 3.76 µM
not listed: [6] | [14] | [18] | [19] | [20]
inactive: all other assays above

COC(C)(OC)OC
not listed: [2] | [12] | [16]
inactive: all other assays above

C=CC(=O)OCC1CCCO1 (configuration not stated)
not listed: [2] | [9] | [12] | [14] | [16] | [17] | [19]
inactive: all other assays above

C=C(C)[C@@H]1CC=C(C)C(=O)C1
not listed: [3] | [4] | [5] | [10] | [11] | [16] | [17]
inactive: all other assays above

COc1ccc(CCO)cc1
not listed: [3] | [4] | [5] | [10] | [11] | [16] | [17]
inactive: all other assays above

CN(C)CC/C=C1/c2ccccc2COc2ccc(CC(=O)O)cc21
inactive: [1] | [18] | [19] | [2] | [6] | [11] | [12] | [13] | [14] | [15]

O=Cc1ccccc1Cl
not listed: [3] | [4] | [5] | [8] | [12] | [14] | [16]
inactive: all other assays above

NCc1ccc(S(N)(=O)=O)cc1
not listed: [3] | [4] | [5] | [16] | [17] | [20]
inactive: all other assays above

COCCc1ccccn1
inactive: [10] | [11] | [12] | [13] | [15]

CN(C)CCCO[C@@H]1[C@H]2OC(C)(C)O[C@H]2O[C@@H]1C(O)CO (some centres not stated)
not listed: [1] | [20]
inactive: all other assays above

COc1cc2c(cc1OC)C(=O)C(CC1CCN(Cc3ccccc3)CC1)C2 (configuration not stated)
active: [18] 26.6 µM | [4] 26.6 µM
inactive: [19] | [2] | [3] | [6] | [7] | [8] | [9] | [11] | [13] | [15]

COc1cc(OC)nc(O[C@H](C(=O)O)C(OC)(c2ccccc2)c2ccccc2)n1
inactive: [11] | [12] | [13] | [14]

CC(C)C[C@@H]1[C@H](c2ccccc2)OC(=O)N1CCCN1CCCCCC1
inactive: [10] | [11] | [12] | [13] | [14] | [15]

[O-][n+]1cccc(/C(Cl)=N/OC[C@@H](O)CN2CCCCC2)c1
inactive: [11] | [12] | [13] | [14] | [15]

CCN(CC)CCN
inactive: [10] | [11] | [12] | [13] | [15]

CCC(C(=O)OCCN1CCOC(c2ccccc2)C1C)c1ccccc1 (configuration not stated)
inactive: [11] | [12] | [13] | [14] | [15]

O=C1OCCO1
not listed: [1] | [11] | [12] | [17]
inactive: all other assays above

O=C(CCCl)NCCc1ccccc1
inactive: [11] | [13] | [14] | [15]

NCC1(Cc2noc(=O)[nH]2)CCCCC1
not listed: [1] | [10] | [12] | [18] | [19]
inactive: all other assays above

CCCC(=O)OC/C=C(\C)CCC=C(C)C
not listed: [1] | [6] | [12] | [14] | [16] | [17]
inactive: all other assays above

COc1cc(/C=C/C(N)=O)cc(OC)c1OC
inactive: [11] | [12] | [13] | [14] | [15]

CC(=O)N[C@@H](CO)C(=O)N[C@@H](CC(=O)O)C(=O)N[C@@H](CCCCN)C(=O)N1CCC[C@H]1C(=O)O (Ac-SDKP-OH)
inactive: [10] | [11] | [13] | [15]

CCOc1ccccc1OCC1CNCCO1 (configuration not stated)
inactive: [10] | [11] | [12] | [13] | [15]

CC(C)c1ccc(C=O)cc1
not listed: [1] | [11]
inactive: all other assays above

CCCC(=O)OCCC(C)CCC=C(C)C (configuration not stated)
active: [14] 49 µM
not listed: [1] | [3] | [4] | [5] | [10] | [15] | [16]
inactive: all other assays above
